For three molecules, AC50 and outcome results are on record in PubChem BioAssay (EPA / NIEHS).

Assay [1] relates to Thyroperoxidase (TPO), gene 54314. Briefly: CCTE_Simmons_AUR_rTPO: CCTE's Amplex UltraRed Assay for Thyroperoxidase (TPO) Inhibition, Simmons Lab (AID 2283662).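 Further: potency for loss of signal meaning inhibition of peroxidase activity.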 The method in brief:
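Rat thyroid microsomal TPO + 25 uM AUR in 200 mM K phosphate; cpd 5 nM–87.5 uM [final], 8 conc, 0.5% DMSO; 300 uM H2O2 starts rxn; 37C dark 30 min; endpoint FI 544/590 nm; n=3.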

Assay [2] in a line: CCTE_Simmons_CellTiterGLO_HEK293T: Viability Assessment in CCTE's Assays for Thyroperoxidase (TPO) Inhibition, Simmons Lab (AID 2283665).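 On AC50: cells exposed to compound for 24 h before readout; actives reduce ATP signal below DMSO vehicle meaning cytotoxicity.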 An outline of the steps:
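HEK293T cells in DMEM with 1% FBS were dosed with 8 concentrations (5 nM–87.5 uM final, 0.5% DMSO) for 24 hr at 37C; ATP content was read by CellTiter-Glo luminescence, loss-of-signal versus DMSO, three biological replicates.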
(Cellular ATP, detected with luciferase, serves as a proxy for viable cell number.)

Assay [3] in a line: Tanguay_ZF_120hpf_JAW_legacy: (Legacy) Oregon State University Tanguay Lab 120 Hour Post-fertilization zebrafish Assay for Jaw Malformation (AID 2283638). An outline of the steps: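 Binary jaw-malformation calls at 120 hpf by brightfield imaging; DMSO (0.64% v/v) = baseline. Embryos: 5D wild-type, pronase-dechorionated, one per well from 6 hpf, static exposure, 28C, sealed, dark.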

Assay [4] can be described thus: Tanguay_ZF_120hpf_SOMI_legacy: (Legacy) Oregon State University Tanguay Lab 120 Hour Post-fertilization zebrafish Assay for Somite Malformation (AID 2283647). The method in brief:
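Binary brightfield scoring of somite defects at 120 hpf in 5D wild-type larvae; one dechorionated embryo per well, static exposure from 6 hpf, 28C, sealed and dark. Final DMSO 0.64%; trimethyltin chloride 5uM positive control.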

The nature of assay [5]: Tanguay_ZF_120hpf_CFIN_legacy: (Legacy) Oregon State University Tanguay Lab 120 Hour Post-fertilization zebrafish Assay for Caudal Fin Malformation (AID 2283649). An outline of the steps: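 Dechorionated 5D wild-type zebrafish, static exposure 6–120 hpf, 28C, sealed and dark, 0.64% v/v DMSO final. Binary fin-malformation call at 120 hpf, brightfield; gain of signal vs DMSO baseline.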

Assay [6] in a line: Tanguay_ZF_120hpf_PIG_legacy: (Legacy) Oregon State University Tanguay Lab 120 Hour Post-fertilization zebrafish Assay for Pigmentation Malformation (AID 2283650). The method in brief:
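Tropical 5D wild-type zebrafish embryos, dechorionated with pronase at 4 hpf, were exposed singly from 6 hpf to 120 hpf statically at 28C in sealed, dark plates with 0.64% DMSO; pigmentation scored present/absent by brightfield microscopy, fitted against DMSO.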

Assay [7] can be described thus: Tanguay_ZF_120hpf_CIRC_legacy: (Legacy) Oregon State University Tanguay Lab 120 Hour Post-fertilization zebrafish Assay for Circulatory Malformation (AID 2283651). An outline of the steps:
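Tropical 5D wild-type embryos, dechorionated with pronase at 4 hpf, were placed singly in wells at 6 hpf and exposed statically at 28C to 120 hpf (0.64% DMSO final). Circulatory malformation was scored present/absent by brightfield microscopy.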

A short description of assay [8]: Tanguay_ZF_120hpf_SWIM_legacy: (Legacy) Oregon State University Tanguay Lab 120 Hour Post-fertilization zebrafish Assay for Swim Bladder Malformation (AID 2283654).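 Further: swim bladder malformation in each larva scored yes or no under brightfield.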 An outline of the steps: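 Dechorionated Tropical 5D wild-type embryos, placed singly from 6 hpf, were statically exposed at 28C to 120 hpf with 0.64% DMSO final; swim bladder malformation was scored present/absent by brightfield microscopy, gain of signal relative to DMSO controls.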

A short description of assay [9]: Tanguay_ZF_120hpf_TRUN_legacy: (Legacy) Oregon State University Tanguay Lab 120 Hour Post-fertilization zebrafish Assay for Truncated Body (AID 2283655). An outline of the steps:
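Whole-embryo zebrafish screen: dechorionated 5D embryos, static exposure 6–120 hpf, 28C, sealed foil-covered plates, 0.64% DMSO. Binary truncation call; gain of signal versus DMSO baseline.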

Assay [10] in a line: Tanguay_ZF_120hpf_NC_legacy: (Legacy) Oregon State University Tanguay Lab 120 Hour Post-fertilization zebrafish Assay for Notochord and Tail Malformation (AID 2283656). An outline of the steps:
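Dechorionated 5D zebrafish, 1/well from 6 hpf; static exposure to 120 hpf, 28C, sealed, dark; final DMSO 0.64% v/v. NC scored binary (present/absent); dead embryos not scored. Fit vs DMSO baseline, gain direction.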

Assay [11] is described as follows: CCTE_Padilla_ZF_144hpf_TERATOSCORE: (Legacy) CCTE's 144 Hour Post-fertilization zebrafish Assay Teratoscore, Padilla Lab (AID 2283679; active means hit-call score of the fitted dose curve at least 0.9, where 1 is the maximum; inactive means score below 0.9). An outline of the steps: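 Larvae scored by eye at 144 hpf for death, hatching and malformations after a day in clean Hanks'. Before that, daily-renewed exposure at 80 uM (0.4% DMSO, 26C) from roughly 6-8 hpf through 5 dpf, 4 embryos per chemical.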

Records with an inconclusive call do not appear. Calls of active or inactive are those of the source. How the source made its calls, unless noted: active means hit-call score of the fitted dose curve at least 0.9, where 1 is the maximum; inconclusive means response in the unintended direction; inactive means score below 0.9.

The term AC50 denotes the concentration giving half of the maximal activity seen.

For `CCCCN(CC)C(=O)SCCC`, the AC50 in [1] is 6.35 µM (active); in [2], 73.1 µM (active).
As for `Cc1cccc(N)c1`, the outcome in assay [3], in [4], in assay [5], in assay [6], in [7] and in [8] was inactive. The molecule was called inactive in [9], in assay [10], in assay [2] and in assay [11]. Also, the concentration at half-maximal activity (AC50) in assay [1] is 0.268 µM (active).
Regarding `O=S(=O)(c1ccc(O)cc1)c1ccc(O)cc1`, the concentration at half-maximal activity (AC50) in assay [1] is 32 µM (active).
